# Screening data deposited in PubChem BioAssay by ICCB-Longwood Screening Facility, Harvard Medical School.
# Shown are actives, neighbours in structure and some others; about 1.4% of the full set was active somewhere.
# MbtI inh = inhibitors of Mycobacterium tuberculosis siderophore enzyme MbtI; P9WFX0; purified MbtI enzyme, fluorescence intensity read-out; inhibition, % (concentration not given with the values); 100,000 tested, 0.89% active; in the data active = inhibition mostly above about 56%, no sharp cut-off; inactive = mostly below about 77%
# Target sequence (P9WFX0 whole entry, looked up): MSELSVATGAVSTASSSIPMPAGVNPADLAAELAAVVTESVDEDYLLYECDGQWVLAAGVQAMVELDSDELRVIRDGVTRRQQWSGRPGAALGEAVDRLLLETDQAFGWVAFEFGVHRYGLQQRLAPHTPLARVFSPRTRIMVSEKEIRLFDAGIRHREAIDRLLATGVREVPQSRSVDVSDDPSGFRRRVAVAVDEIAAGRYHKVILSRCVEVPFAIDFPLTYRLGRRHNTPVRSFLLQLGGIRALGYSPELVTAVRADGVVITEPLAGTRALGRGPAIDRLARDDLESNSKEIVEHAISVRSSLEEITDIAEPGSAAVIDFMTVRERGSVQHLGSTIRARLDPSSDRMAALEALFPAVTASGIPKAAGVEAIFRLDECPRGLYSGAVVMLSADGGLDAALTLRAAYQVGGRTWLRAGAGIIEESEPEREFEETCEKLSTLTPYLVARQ
# PV pol inh = inhibitors of poliovirus RNA polymerase binding and polymerization. P03300. poliovirus polymerase elongation, fluorescence polarization; hits give low values. % elongation, % (compound at 16.7 µg/mL). 150,000 tested, 0.66% active; in the data active = % elongation below about 90%
# AID504770 = E. coli YBA685 growth inhibition, screen for V. cholerae RctB inhibitors. E. coli YBA685 rctB-dependent plasmid, OD600 growth, 3 h; hits give low values. z-score (test concentration not listed). 130,000 tested, 0.27% active; in the data active = z-score below about -2, passing the limit was not always enough
# MenB inh = Mtb MenB enzyme inhibition. MenB enzyme assay, absorbance read-out. inhibition, % (concentration not given with the values). 100,000 tested, 0.43% active; in the data active = inhibition above about 21%, passing the limit was not always enough
# * marks the source's active call; other numbers are inactive results; · = no result shown.
SMILES,MbtI inh,PV pol inh,AID504770,MenB inh
Oc1ccc(-c2nc3ccccc3s2)cc1,102.9,·,-2.3*,4.5
COC(=O)C1=C(Nc2ccc(OC(F)(F)F)cc2)CSC1,·,·,0.4,·
COc1ccc(Cn2c(N)c(S(=O)(=O)c3ccccc3)c3nc(C#N)c(C#N)nc32)cc1,-6.7,105.0,0.25,-20.8
O=C(C1CCN(C2=NS(=O)(=O)c3ccccc32)CC1)N1CCc2ccccc21,1.5,97.0,-0.15,16.2
O=C(CCN1C(=O)/C(=C\c2ccco2)SC1=S)NCCc1ccccc1,16.4,99.0,0.1,-161.7
O=C(Cn1c(-c2cccs2)cc2ccccc21)N1CCN(c2ccccc2)CC1,-84.1,101.0,-0.95,-4.6
CC(OC(=O)c1cc(S(=O)(=O)N(C)C)ccc1N1CCCC1)C(=O)N1CCc2ccccc21 (centres undefined),0.4,103.0,-2.95*,-2.2
CCN(CC)Cn1c(=S)oc2ccc(Cl)cc21,64.4*,104.0,-0.4,-41.4
N/C(=N\OC(=O)N1CCOCC1)c1ccccc1,-3.2,100.0,-2.7*,8.3
COc1ccc2c(c1)nc(SCC(=O)C(C)(C)C)n2C,52.6*,98.0,0.35,0.1
CS(=O)(=O)NNc1nccc(-c2cccnc2)n1,87.3*,101.0,0.1,-18.0
O=C(NC(=S)NCc1ccccc1)C1CCCC1,75.8*,99.0,0,-24.3
CC(=O)OCC(=O)Nc1ccccc1,-7.8,3.0*,1.55,-30.4
S=C(NCCc1ccccc1)c1ccccc1,-10.0,103.0,-0.35,-8.7
CC1CN(C(=S)c2ccccc2)CC(C)O1 (centres undefined),67.7*,96.0,0.45,-11.3
O=S1(=O)CCC(NC(=S)SCc2ccccc2)C1 (centres undefined),·,·,-3.75*,·
CCC(C)Nc1ncnc2c1oc1ccccc12 (centres undefined),7.8,100.0,-0.2,·
COc1ccc2[nH]c(=O)c(CN(CCO)S(=O)(=O)c3ccc(Cl)c(C(F)(F)F)c3)cc2c1,23.4,100.0,1.05,32.5*
CC(C)n1ncc2c1N=C(c1ccccc1)N(C1CC1)C21CCCCC1,2.2,106.0,0.25,-10.1
O=C(O)C1Nc2c(I)cccc2C2C=CCC12 (centres undefined),102.8*,93.0,-0.7,-16.8
Cc1nc(CSc2n[nH]c(C(C)(C)C)n2)cs1,-9.5,105.0,0.6,7.8
CCc1ccc(C2CC(c3ccccc3)=NN2C(=O)CCCC(=O)O)cc1 (centres undefined),-5.5,98.0,0,-31.5
COC(=O)c1cc(COC(=O)c2ccc3[nH]c4c(c3c2)CCCC4)oc1C,-29.8,103.0,0.15,-22.0
O=C(NC1CC1)c1cnn(-c2ccc(Cl)cc2)c1C(F)(F)F,·,·,0.1,·
COC(=O)N/N=C1/C(=O)c2cccc3cccc1c23,-0.8,99.0,0.4,-9.0
SMILES,MbtI inh,PV pol inh,AID504770,MenB inh
COc1ccc2c(c1)c1nc(SCC(=O)c3ccccc3)n(CCO)c(=O)c1n2C,·,·,-0.4,·
Cc1ccc(C)c(SCC(=O)C(C#N)c2nc(C)cs2)c1 (centres undefined),-3.2,111.0,0.75,-11.1
CCCCc1c(C(=O)O)cccc1C(=O)O,-4.3,102.0,0.85,26.6*
O=C(CSC1=NCCS1)OCN1C(=O)c2ccccc2C1=O,22.0,104.0,0.5,38.4*
O=c1cc(-c2ccccc2)oc2cc(Cl)ccc12,·,·,-0.75,·
O=C1N=C(N2CCOCC2)SC1=C1CCCCC1,-4.2,101.0,-0.85,-20.0
Oc1ccc(C(=S)N2CCN(Cc3ccccc3)CC2)cc1,93.9*,98.0,-0.4,-14.8
N#Cc1ccc(NC(=O)CCC(=O)c2cccs2)cc1,0.1,83.0*,1.3,-10.1
O=C1C=CC(=O)N1c1ccc2ccccc2c1,99.6*,98.0,-1.7,3.3
C[C@H](NS(=O)(=O)c1cccc2nsnc12)C(=O)OCc1ccccc1,-3.5,108.0,-0.85,-27.0
Cc1ccccc1C(=O)Nc1ccc(-c2nc3ccccc3o2)cc1,67.1,100.0,0.6,1.9
COc1ccccc1CN(C)CCN,2.3,101.0,-0.6,74.6*
CCOc1ccc(-c2csc(Cn3c(CN4CCN(C)CC4)nc4ccccc4c3=O)n2)cc1,84.6*,66.0*,0.1,-6.2
CN1C(=O)Cc2cc(S(N)(=O)=O)ccc21,-14.4,100.0,-1.05,-20.1
CCN(CC)c1ccc(N)c(C)c1,98.4*,101.0,-0.1,-3.4
O=C1N=C(c2ccccc2)S/C1=C\c1cccs1,99.9*,97.0,0.05,-84.8
O=C(O)CCC(=O)N1N=C(c2ccccc2)CC1c1ccc2nccnc2c1 (centres undefined),15.0,99.0,-0.6,49.9*
CN1C(=O)CCC1(C(=O)O)c1ccccc1 (centres undefined),-2.7,·,0.95,·
CCOC(=O)c1c(NC(=O)c2cc(-c3ccc(OC)cc3)on2)sc(C)c1C,·,84.0*,·,·
S=c1[nH]nc(NCCCN2CCOCC2)s1,97.1*,96.0,-0.6,-19.5
COc1cccc(N2CC(NC(=O)/C=C\c3ccc4c(c3)OCO4)CC2=O)c1 (centres undefined),·,81.0*,·,·
CC(c1n[nH]c(=S)n1Cc1ccccc1)N(C)C (centres undefined),59.1*,98.0,0.15,-25.3
Cc1onc(-c2ccccc2Cl)c1-c1nc2ccccc2c(=O)o1,-3.1,99.0,-0.45,-6.8
CCOc1ccc2nc(N3CCCC(C(=O)NCCC(C)C)C3)sc2c1 (centres undefined),·,·,0.2,·
CCn1c(SCC(=O)Nc2ccc(C)c(C)c2)nnc1-c1nonc1NC(C)=O,·,113.0,·,·
SMILES,MbtI inh,PV pol inh,AID504770,MenB inh
O=c1[nH]cnc2sc3c(c12)CCCC3,29.0,101.0,1.2,34.0*
CCN(Cc1ccccc1)C(=O)Cn1c(SCc2ccc(F)cc2)nc2cccnc21,32.4,99.0,0.65,-15.9
O=C1CSC(/N=C/c2ccccc2O)=NN1,·,116.0,0.65,-20.1
Cn1cnnc1SCc1ccc(C(=O)n2ncc(C#N)c2N)cc1,-9.9,88.0*,-0.9,-4.5
N#C/C(C(=O)N1CCCCC1)=C(/S)Nc1ccccc1,70.9*,99.0,0.3,-17.1
NC(=O)CSc1nnc(COc2ccccc2Cl)n1C1CC1,-9.3,·,-0.5,-24.2
CC1(C)Nc2ccccc2C(=O)N1c1ccccc1,89.7,102.0,0.75,43.3*
C=CCN1C(=O)c2ccccc2Sc2ccc(C(=O)N3CCN(c4ccccc4OC)CC3)cc21,·,·,-0.45,·
CC(=O)Oc1cccc(OC(C)=O)c1OC(C)=O,2.0,106.0,0.1,-0.7
COc1ccc(NC(=O)C(C)n2nnc3sc(-c4ccccc4)cc3c2=O)cc1Cl (centres undefined),·,76.0*,·,·
O=C(Cn1cnc2c(nc3n2CCCCC3)c1=O)NC1CCCCCC1,6.8,102.0,-2.1*,-18.3
O=S(=O)(c1ccccc1C(F)(F)F)N1CCNCC1,-8.8,100.0,1.2,-17.8
CCCCCSc1ncnc2c1sc1nc(N3CCOCC3)c3c(c12)CCCC3,·,105.0,·,·
COC(=O)c1ccc(O)c(C(=O)OC)c1,-126.2,0.0*,-0.15,-2.5
S=C(NC1CCCCC1)C(=S)NC1CCCCC1,37.1,82.0*,2.15,10.1
Cc1ccc(NC(=O)CCc2nc3ccccc3c(=O)[nH]2)cc1,6.0,98.0,-0.1,-20.4
CC(C)COc1ccc(C(=S)N2CCCCC2)cc1,54.1*,103.0,0.85,-12.5
